PubChem BioAssay AID2384 (Southern Research Specialized Biocontainment Screening …, 2010)
Hit rate of the full screen: of about 2,300 compounds, about 1,100 (48%) were called active. How the calls were made is not given here. The set was probably picked from earlier hits. Some of the results follow. Measured potencies and affinities stand elsewhere.

assay: inhibitors in S. typhi counter-screen strain, dose response, counter-screen for PhoP regulon inhibitor project, fluorescence, 4 h (AID 2384); details: S. typhi GFP reporter counter-screen; series mostly up to 150 µM

Compound | inhibition
CCOC(=O)COc1cccc2c(=O)n(CC(=O)N3CCCCC3)ccc12 | inactive
COc1cccc(-c2cc(C(=O)O)[nH]n2)c1 | inactive
COc1nc(N(C#N)CC(N)=O)nc(N2CCCC2)n1 | inactive
CCOC(=O)c1c(CSC(=N)N)n(C)c2cc(Br)c(OC(C)=O)cc12 | inactive
COC(=O)c1cc(CSC(=N)N)ccc1OCCC(C)C | inactive
COc1ccc(CSCCN)cc1Cl | inactive
CCCCOc1ccc(CN=C(N)N)cc1Cl | inactive
Cn1cnc2cc(NC(=O)c3cccs3)ccc21 | inactive
CCOC(=O)c1cccc(NC(=O)c2cccs2)c1 | inactive
CCN(CC)CCNc1nc(-c2ccc(OC)cc2)c(-c2ccc(OC)cc2)s1 | inactive
COc1ccc(CC(=O)N(Cc2cc3cc(OC)ccc3[nH]c2=O)C(C)C)cc1 | inactive
CC(=O)c1cccc(NC(=O)CCC2CCCC2)c1 | inactive
CCC(=O)Nc1nnc(-c2ccco2)o1 | inactive
Cc1cc(=O)n(CC(C)C)c(O)c1C#N | inactive
S=C1NCN(C2CCCCC2)CN1c1ccccc1 | inactive
CCc1nccc2c1[nH]c1ccccc12 | inactive
C=CCOc1ccc(-c2n[nH]c(=S)o2)cc1 | inactive
O=C1c2ccccc2C2=Nc3ccccc3SC(c3ccccc3F)C12 (stereo not drawn) | inactive
Cc1cccc(NS(=O)(=O)c2ccc3c(c2)OCCO3)c1 | inactive
COc1ccc(NC2=Nc3ccccc3CC2)cc1 | inactive
Cc1ccc(Cn2c(=N)c(C(=O)NCc3ccco3)cc3c(=O)n4ccccc4nc32)cc1 | inactive
c1ccc(CNc2nc(-c3ccccn3)nc3ccccc23)cc1 | inactive
CN(CCO)CC(O)Cn1cnc2c1c(=O)n(C)c(=O)n2C (stereo not drawn) (tested in a mixture with another compound) | inactive
COc1ccc(N2CCN(C(=O)c3cc4c(s3)-c3ccccc3S(=O)(=O)C4)CC2)cc1 | inactive
c1ccc(-c2nnc(-c3c[nH]c4ccccc34)nc2-c2ccccc2)cc1 | inactive

Compound | inhibition
O=c1oc2ccccc2c(O)c1C(c1ccccn1)c1c(O)c2ccccc2oc1=O | inactive
CC(C)(C)n1nc2c(c1NC(=O)Cc1cccs1)CSC2 | inactive
COC(=O)c1ccc(S(=O)(=O)N2CCC(c3nc4ccccc4o3)CC2)cc1 | inactive
CCCCN(C)C(=O)c1ccc(S(=O)(=O)N2CCOCC2)cc1 | inactive
CN(C)CCCN(C(=O)c1cc2cc([N+](=O)[O-])ccc2s1)c1nc2cc3c(cc2s1)OCCO3 | inactive
O=C(NCc1cccnc1)C1c2ccccc2C(=O)N1Cc1ccccc1 (stereo not drawn) | inactive
CCOC(=O)c1c(C)sc2c1N(C(C)=O)c1cc(Cl)ccc1S2 | inactive
NC(=O)c1c(NC(=O)CSc2nc(N)cc(=O)[nH]2)sc2c1CCCC2 | inactive
O=C(CC(=O)NCc1ccccc1)NCc1ccccc1 | inactive
CCOc1ccc(NC(=O)CN(C)C(=O)c2ccccc2CCc2ccccc2)cc1OCC | inactive
CCOCCCNC(=O)CN1CCN(Cc2ccccc2C)C1=O | inactive
COC(=O)C1C(=O)C2=C(CC1C)Nc1ccccc1NC2c1ccc(C)s1 (stereo not drawn) | inactive
CCc1nn(CCCN2CCN(c3cccc(Cl)c3)CC2)c(=O)n1CCOc1ccccc1 | inactive
Cc1nn(Cc2ccccc2Cl)c2sc(C(=O)Nc3ccccc3N3CCOCC3)cc12 | inactive
CN1C(=O)C2(Nc3ccccc3-c3nc4ccccc4n32)c2ccccc21 (stereo not drawn) | inactive
Oc1c(Br)cc(Br)cc1CNc1ccccn1 | inactive
CC(C)N=C1NN=C(c2ccc(F)cc2)CS1 | inactive
Cc1c(O)cccc1C(=O)N[C@@H](CSc1ccccc1)[C@H](O)CN1C[C@H]2CCCC[C@H]2C[C@H]1C(=O)NC(C)(C)C | inactive
COc1ccc(OCC(=O)Nc2ccc3c(c2)nc(CCN2CCC(C)CC2)n3C)cc1 | inactive
Cn1c(CN2CCCCC2)nc2cc(NS(=O)(=O)c3ccc(Cl)cc3)ccc21 | inactive
O=C(Nc1ccccc1)C1=C(O)CC(c2ccc(Cl)cc2)N2CCN=C12 (stereo not drawn) | inactive
O=c1c2cnn(-c3ccccc3)c2ncn1CCc1ccccc1 | inactive
COc1ccccc1NC(=O)Cn1nc(-c2ccncc2)nc1SCC(=O)NC1CCCC1 | inactive
O=C(NC(=O)c1ccccc1)OCC1CCCN2CCCCC12 (stereo not drawn) | inactive
C=CCn1c(C)c(C(C)=O)c(SC)nc1=S | inactive

Compound | inhibition
CCN(CC)Cc1c(C(=O)N/N=C/c2cccs2)nnn1-c1nonc1N | inactive
Nc1nonc1C(=O)NCCN=Cc1cc(Cc2ccccc2)cc(Br)c1O | inactive
CCOC(=O)c1c(C)[nH]c(C(=O)CN2C(=O)NC(C)(c3ccc4ccccc4c3)C2=O)c1C (stereo not drawn) | inactive
CCOC(=O)C(NC(=O)c1cccnc1)(Nc1cccc(C)n1)C(F)(F)F (stereo not drawn) | inactive
Nc1[nH]c(=O)ncc1F | inactive
CCN(CC)Cc1c(C(=O)N/N=C/c2cccc3ccccc23)nnn1-c1nonc1N | inactive
O=C(Nc1cccnc1)c1cc(Br)c(Br)s1 | inactive
N#CCC(=O)N/N=C/c1ccccc1Cl | inactive
COc1ccc(/C=N/NC(=O)c2cccnc2)cc1 | inactive
O=C(N/N=C/c1cccnc1)c1cccc(Cl)c1 | inactive
CCN(CC)S(=O)(=O)c1cc(NC(=O)C2Cc3ccccc3C(=O)O2)ccc1C (stereo not drawn) | inactive
Cc1ncc([N+](=O)[O-])n1CC(=O)NC1CCCC1 | inactive
CC(C)C(c1nnnn1Cc1ccccc1)N(CCCO)Cc1cc2cc3c(cc2[nH]c1=O)OCO3 (stereo not drawn) | inactive
COC(=O)c1ccc(CSc2ccc3nnc(-c4ccc(OC)c(OC)c4)n3n2)o1 | inactive
CCOc1ccc2nnnn2n1 | inactive
Cc1ccsc1/C=N/Nc1ccc(C(=O)O)cc1 | inactive
Cc1ccsc1/C=N/NC(=O)c1ccncc1 | inactive
CCOC(=O)C1Nc2c(F)cc(C)cc2C2c3ccccc3CC12 (stereo not drawn) | inactive
CC1(C)CC(=O)C(C=NCC2CCN(C(=O)Cc3ccccc3)CC2)=C(O)C1 | inactive
Cc1ccc(/C=N/NC(=O)CSc2nc3ccccc3n2C)s1 | inactive
CC(C)c1ccc(NC(=O)CSc2nnc(-c3ccccn3)n2C)cc1 | inactive
COc1ccc(NC(=O)CC2Sc3ncnn3C2=O)cc1 (stereo not drawn) | inactive
COc1ccc(CCNC2CCCCC2)cc1 | inactive
